# HepG2 tox = counter-screen for TGF-b inhibitors: cytotoxicity in HepG2 cells | 410,000 tested, 0.76% active | Potency, µM (highest dose often 46.1 µM), inactives show at the highest dose activity change, negative = cytotoxicity, usual class: cytotoxic | AID 588856 | HepG2 CAGA-GFP viability, ATP luminescence, 18 h; note: potency is the fitted concentration of half-maximal effect
#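 HepG2 CAGA-GFP cells (1000/well, DMEM with 1% FBS) received compound, then TGF-beta at 500 pg/mL final, and were incubated 18 hours at 37 degrees C. Viability was read by CellTiter-Glo luminescence. Media-only wells were set as complete cell-killing and DMSO as no toxicity.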
# TDP1 cell noCPT = qHTS for Inhibitors of human tyrosyl-DNA phosphodiesterase 1 (TDP1): qHTS in cells in absence of CPT. Potency, µM (top dose mostly 46.2 µM), for the others: at the top dose activity change, negative = growth inhibition, usual class: inhibitors. 420,000 tested, 15% active. DT40 Tdp1-/- hTDP1 cells, no CPT, ATP luminescence, 48 h. AID 686978, 2013; note: potency is the fitted concentration of half-maximal effect; % is set by controls: 0 for no effect and ±100 for the full control effect; nearly all actives have a fitted effect of over 55% in size
#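 Chicken DT40 Tdp1-/- cells complemented with human TDP1, screened without camptothecin (DMSO vehicle only), 400 cells/well. Compounds pin-transferred, cells incubated at 37 °C for at least 48 hr. Growth read as ATP-dependent luminescence (CellTiter-Glo, 30 min at RT).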
# TDP1 cell CPT = growth inhibition of DT40 Tdp1-/-;hTDP1 cells with camptothecin (screen for TDP1 inhibitors); chicken DT40 Tdp1-/-;hTDP1 cells + 20 nM CPT, ATP luminescence, 48 h; Potency, µM (series often up to 46.2 µM), without a hit: top-dose activity change, negative = growth inhibition, most hits filed as inhibitors; 420,000 tested, 12% active; note: potency is the fitted concentration of half-maximal effect; % is set by controls: 0 for no effect and ±100 for the full control effect; nearly all actives have a fitted effect of over 55% in size
#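 Chicken DT40 Tdp1-/- cells complemented with human TDP1, 400 cells/well, exposed to compounds plus 20 nM camptothecin for at least 48 h at 37 C; viability read as ATP content by CellTiter-Glo luminescence.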
# TDP1 inh = inhibitors of human tyrosyl-DNA phosphodiesterase TDP1. Q9NUW8. Potency, µM (top dose mostly 130 µM), for inactives: at the highest dose activity change, negative = inhibition, actives largely listed as inhibitors. recombinant TDP1, AlphaScreen DNA substrate cleavage. 350,000 tested, 0.28% active; note: potency is the fitted concentration of half-maximal effect; % is set by controls: 0 for no effect and ±100 for the full control effect; nearly all actives have a fitted effect of over 40% in size
# Target sequence (Q9NUW8 whole entry, looked up): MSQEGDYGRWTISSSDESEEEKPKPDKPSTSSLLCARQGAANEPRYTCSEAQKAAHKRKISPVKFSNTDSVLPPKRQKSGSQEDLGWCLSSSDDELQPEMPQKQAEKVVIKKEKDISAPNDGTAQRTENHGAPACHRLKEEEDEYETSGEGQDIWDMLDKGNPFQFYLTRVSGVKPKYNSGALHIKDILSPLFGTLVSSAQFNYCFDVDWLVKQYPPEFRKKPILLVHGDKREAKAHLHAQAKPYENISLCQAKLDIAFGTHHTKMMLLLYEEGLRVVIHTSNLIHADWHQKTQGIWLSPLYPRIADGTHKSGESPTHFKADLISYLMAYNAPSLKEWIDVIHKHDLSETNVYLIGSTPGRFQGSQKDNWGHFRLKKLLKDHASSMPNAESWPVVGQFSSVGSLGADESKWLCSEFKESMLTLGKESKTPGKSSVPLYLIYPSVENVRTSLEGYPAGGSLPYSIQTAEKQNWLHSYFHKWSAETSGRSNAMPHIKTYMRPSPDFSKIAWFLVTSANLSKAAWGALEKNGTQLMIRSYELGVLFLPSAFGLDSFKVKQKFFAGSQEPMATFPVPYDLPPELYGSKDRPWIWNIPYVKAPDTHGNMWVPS
#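 Recombinant E. coli-expressed Tdp1 (1 nM) preincubated with compound 15 min at RT, then 5'-biotin/3'-phosphotyrosine-FITC DNA substrate (15 nM) added for 5 min. AlphaScreen beads (10 ug/ml) added, 10 min RT; tyrosine-FITC cleavage read as signal loss.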
# IL-1B inflam inh = inhibitors of inflammasome signaling (IL-1 beta secretion); activity change, % at 57.5 µM; 360,000 tested, 4.7% active; AID 743279; THP-1 LPS/ATP IL-1B secretion, AlphaLISA, 16 h; stronger effect = lower value; in the data active = activity change below about -50%; inconclusive = mostly about -30% to -49%; note: % is set by controls: 0 for no effect and ±100 for the full control effect
#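 Secreted IL-1B measured by AlphaLISA bead assay after 16 h compound exposure of THP-1 cells; compounds (final up to 57.5 uM) added 1 h before LPS (250 ng/mL) and ATP (1.25 mM) stimulation; lower signal means less secretion.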
# TGFb SMAD3 inh = inhibitors of TGF-b signaling. HepG2 CAGA-GFP TGF-b/SMAD3 reporter, GFP fluorescence, 18 h; TGF-beta stimulated, 500 pg/mL final. Potency, µM (top dose mostly 46.1 µM), without a hit: at the highest dose activity, negative = inhibition, hits mostly inhibitors. 410,000 tested, 1.2% active. AID 588855; note: potency is the fitted concentration of half-maximal effect; % is set by controls: 0 for no effect and ±100 for the full control effect; nearly all actives have a fitted effect of over 65% in size
#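 GFP signal (ex488/em500-530) from TGF-beta-stimulated HEPG2 CAGA-GFP cells, 500 pg/mL final, 18 h at 37 degrees C in DMEM plus 1% FBS, normalized to unstimulated and DMSO-stimulated controls.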
# Numbers without * were called inactive; ? = inconclusive; nt = no result given; ! = not active in a repeat; [ ] = another dose, or the depositor's remark. Rows were chosen to be rich in hits. Some 19% of all compounds tested hit in one or more screens of this group. Unless noted, calls come from the whole dose curve; as a rule, active = well fitted curve in the direction sought with a large enough effect; inconclusive = small, poorly fitted or top-dose-only effect, or another doubt; inactive = no such curve, though single readings can be large; an effect the other way counts as inactive or inconclusive.
SMILES,HepG2 tox,TDP1 cell noCPT,TDP1 cell CPT,TDP1 inh,IL-1B inflam inh,TGFb SMAD3 inh
O=C(NCC(c1ccc2c(c1)OCO2)N1CCOCC1)c1ccccc1F (stereo unspecified),-28%,-29%,?,1%,nt,1%
CCCn1c(SCC(=O)Nc2nc3ccccc3s2)nc2c1c(=O)n(C)c(=O)n2C,-16%,23µM*,23µM*,5%,0,1%
Cc1cc(C)cc(C(=O)NC(CC(N)=O)c2ccc(NCCN3CCCC3)c([N+](=O)[O-])c2)c1 (stereo unspecified),4%,-22%,-2%,nt,3,-2%
COc1ccc(F)cc1S(=O)(=O)n1cnc2ccccc21,-23%,3%,-4%,nt,1,-4%
COc1ccc(OCc2n(CC(=O)OC3CC(C)CCC3C(C)C)c3ccccc3[n+]2C)cc1 (stereo unspecified),14µM*,2.3µM*,3.3µM*,5%,-58*,?
NS(=O)(=O)c1cccc(NC(=O)COC(=O)COc2ccc3ccccc3c2)c1,-4%,-5%,0%,0%,0,-10%
COc1ccc(Nc2c(-c3cc4ccccc4o3)nc3nc(C)cc(C)n23)cc1,nt,?,?,nt,10,nt
CC(=O)c1cccc(N=Nc2c(C)[nH]c3ccccc23)c1,-10%,?,?,-5%,0,-6%
COC(=O)[C@@]12CCCCN1[C@H](c1ccc(-c3ccccc3)cc1)[C@@H]1C(=O)N(C)C(=O)[C@@H]12,-28%,?,21µM*,0%,0,-5%
COc1cccc(NC(=O)c2ccc(-c3ccccc3[N+](=O)[O-])o2)c1,0%,?,?,6%,-25,18%
CCOC(=O)Cn1c(=NC(=O)CC)sc2c(C)cc(C)cc21,-3%,-6%,1%,-1%,45,-15%
CN(C)c1ccnc2sc(C(=O)NCc3ccccc3)c(N)c12,-45%,?,16µM*,2%,nt,4%
COc1ccc(N2CCN(C(=O)CCS(=O)(=O)c3ccc4c(c3)NC(=O)CO4)CC2)cc1,7%,16µM*,?,2%,47,-1%
O=S(=O)(c1ccc2c(c1)CCCC2)N1CCN(c2nc(-c3ccccc3)nc3ccccc23)CC1,4%,10µM*,10µM*,0%,nt,5%
CCN(CC)c1ccc(C(=O)OCC(=O)NC2CCCCC2C)cc1 (stereo unspecified),12%,15µM*,21µM*,-7%,33,-10%
Cc1ccc(Nc2nc3c(s2)CCC3)c(C)c1,-23%,?,?,8%,-20,10%
Cc1ccc(Cl)cc1NC1=C/C(=N\S(=O)(=O)c2cccs2)c2ccccc2C1=O,3.5µM*!,2.9µM*,5.2µM*,11%,-99*,4µM*
CC(=O)N1CCN(c2ccc(NC(=O)c3cc(Cl)ccc3Cl)cc2)CC1,-1%,-14%,-29%,nt,-63*,3%
Cc1cc(C(=O)CSc2nc(N)cc(=O)[nH]2)c(C)n1CC1CCCO1 (stereo unspecified),-11%,18µM*,16µM*,0%,15,-20%
COC(=O)c1ccc(NC(=O)C(C)Sc2nc(=O)cc(N)n2CCc2ccccc2)cc1 (stereo unspecified),-20%,nt,nt,3%,nt,-2%
O=C(OC1CCc2ccccc2C1=O)c1ccccc1O (stereo unspecified),6%,16µM*,23µM*,nt,10,10%
O=C1CC(N2CCN(C/C=C/c3ccccc3)CC2)C(=O)N1CCc1ccccc1 (stereo unspecified),-29%,21µM*,18µM*,4%,-26,?
CC(=O)Nc1cc(-c2ccccc2)cn2c(-c3cccc(C(C)=O)c3)cnc12,-3%,10µM*,15µM*,nt,-3,10%
Clc1cccc(-c2ccc(/C=N/n3cnnc3)o2)c1,3%,-2%,3%,7%,-54*,7%
CC1Cc2cc(S(=O)(=O)NCc3ccc(Cl)cc3)ccc2N1C(=O)C1CCC1 (stereo unspecified),-19%,13µM*,23µM*,9%,nt,?
SMILES,HepG2 tox,TDP1 cell noCPT,TDP1 cell CPT,TDP1 inh,IL-1B inflam inh,TGFb SMAD3 inh
CCCCn1c(N)c(N(CC(C)C)C(=O)CCC2CCCCC2)c(=O)[nH]c1=O,-9%,-3%,3%,6%,-4,6%
Cc1oc(-c2cccc(Cl)c2)nc1CSc1nnc(C)n2c1cc1occc12,2%,1%,-3%,-10%,nt,-1%
CCCCNc1c(CC(C)C)nc2nc(C)cc(C)n12,nt,23µM*,16µM*,nt,14,nt
O=C(COC(=O)c1ccc([N+](=O)[O-])o1)Nc1cccc2ccccc12,-33%,5%,4%,7%,-9,?
COc1cccc(CN2CCC2(C)C(=O)Nc2cccc(NS(C)(=O)=O)c2)c1OC (stereo unspecified),-27%,23µM*,18µM*,nt,-5,-5%
O=C(c1ccc2c(c1)OCO2)N(CC1CCCO1)C1(C(=O)NC2CCCCC2)CCCCC1 (stereo unspecified),-19%,?,?,3%,-19,-8%
O=C(c1ccc(NS(=O)(=O)/C=C/c2ccccc2)cc1)N1CCCCC1,-10%,12µM*,?,-11%[0.505 µM],-76*,-13%
CC[C@H](C)[C@@H](NC(=O)O[C@@H]1C(=O)c2ccc(OC)cc2O[C@H]1c1ccc2c(c1)OCO2)C(=O)OC,nt,nt,nt,5%,nt,nt
Cc1cc(C)c(NC(=O)CN(C)CC(=O)N(C)CC(=O)Nc2c(Cl)cccc2Cl)c(C)c1,-23%,-8%,-21%,0%[56.1 µM],-3,-4%
CN(C)S(=O)(=O)c1ccc2c(c1)N(CC(=O)N1CCC(C(N)=O)CC1)CCS2,-2%,nt,nt,7%,nt,2%
CN(C(=O)c1cccc(NC(=O)c2ccco2)c1)c1ccccc1,-7%,-5%,-4%,nt,0,14%
COC(=O)C1=C(C)N(Cc2ccccc2)C2=C3C(=O)N(C)C(=O)C3[C@@](O)(C(=O)OC)C(=O)N2C1c1ccccc1 (stereo partly specified),nt,nt,nt,6%[21 µM],nt,nt
O=c1[nH]c(=O)n([C@H]2C[C@H](O)[C@@H](CO)O2)cc1F,-5%,0.037µM*,3.3µM*,5%,41,-3%
Cc1nc2ccccn2c1-c1csc(Nc2ccc(C(=O)O)cc2)n1,3%,3.7µM*,2.9µM*,nt,95,0%
CC1Cc2ccccc2N1C(=S)NC(=O)c1cccc(Br)c1 (stereo unspecified),-42%,15µM*,21µM*,9%,22,-55%
CCc1nc2ccccc2nc1N1CCN(S(=O)(=O)c2ccccc2)CC1,-7%,16µM*,?,1%,-90*,13%
CCCCN1CC(COCc2ccccc2)Oc2cccc(Oc3ccc(F)cc3)c2S1(=O)=O (stereo unspecified),-6%,?,?,nt,28,?
